This note sets out measurements from PubChem BioAssay AID1035475 (Broad Institute, 2014).

Potency and affinity values are given separately. Results filed as inconclusive are left out. Entries that show only a call come without a potency. Calls of active or inactive are those of the source.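 The calls were made as follows: active = fluorescent signal drops by 40% or more, counted as a hit; inconclusive = no clear call, values can overlap the other calls; inactive = the rest, including any activity in the opposite direction.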

The nature of this test: blockers of FN fibrillogenesis by fibroblasts – AH1F cells, Alexa488-FN fluorescence, cherry-picks, dose response (AID 1035475).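 Also: AH1F fibroblasts incorporating labeled fibronectin into their extracellular matrix.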 To be noted: Alexa488-fibronectin deposition fluorescence, overnight; series mostly up to 35 µM.
With `COc1ccc(-c2csc(CCn3nc(C)cc3C)n2)cc1OC`, the result was inactive.

As to `O=C(c1cccnc1)N1C[C@H]2[C@@H](c3ccccc31)[C@@H](CO)N2CC1CCCC1`, the call was inactive.

With `CCN1CCN(C(c2ccccc2)c2nnnn2Cc2ccccc2)CC1` (stereo not given), the result was inactive.

`COc1ccccc1CC(=O)OC(C)C(=O)Nc1ccc(S(=O)(=O)N2CCCCC2)cc1` (stereo not given): the result was inactive.

Take `C[C@@H]1CN([C@H](C)CO)C(=O)c2cc(-c3ccccc3)cnc2O[C@@H]1CN(C)C(=O)c1cccc(F)c1`: the compound was classed as inactive.

As to `CN(C)C(=O)c1ccc(-c2ccc3c(c2)[C@@H]2[C@@H](CCN2C(=O)c2ccc(F)cc2)[C@@H](CO)N3C)cc1`, the result was inactive.

With `CO[C@H]1CN(C)C(=O)c2cc(NC(=O)Nc3cc(Cl)cc(Cl)c3)ccc2OC[C@@H](C)NC[C@@H]1C`, the call was inactive.

Take `C[C@@H](O)C#Cc1ccc2c(c1)O[C@@H](CN(C)C)[C@@H](C)CN([C@@H](C)CO)S2(=O)=O`: the outcome was inactive.

On to `COc1ccccc1N(CC(=O)N(CC(C)C)CC(C)C)S(=O)(=O)c1cccs1`, for which the outcome was inactive.

Take `C[C@H]1CN([C@@H](C)CO)C(=O)c2cc(NC(=O)C3CCCCC3)ccc2O[C@H]1CN(C)Cc1ccc(-c2ccccc2)cc1`: the result was inactive.

As to `Cc1ccc(S(=O)(=O)N2CC[C@@H]3[C@H](CO)Nc4ccc(-c5cccc(C(=O)N(C)C)c5)cc4[C@@H]32)cc1`, the compound was called inactive.

Take `C[C@H]1CN([C@@H](C)CO)C(=O)c2cc(-c3ccccc3)cnc2O[C@@H]1CN(C)C(=O)c1cccc(F)c1`: the outcome was inactive.

As to `CO[C@@H]1CN(C)C(=O)c2cc(NC(=O)Nc3ccc(Cl)c(Cl)c3)ccc2OC[C@H](C)NC[C@H]1C`, the result was inactive.

Take `C[C@H](CO)N1C[C@H](C)[C@H](CN(C)Cc2ccc(-c3ccccc3)cc2)Oc2ccc(NC(=O)C3CCCCC3)cc2C1=O`: the compound was classed as inactive.

On to `CO[C@H]1CN(C)C(=O)c2cc(NC(=O)Nc3ccc(Cl)c(Cl)c3)ccc2OC[C@@H](C)NC[C@@H]1C`, for which the result was inactive.

As for `S=C(NCC1CCCO1)Nc1ccc(Cl)cc1Cl` (stereo not given), the call was inactive.

As for `C[C@H](O)C#Cc1ccc2c(c1)O[C@@H](CN(C)C)[C@H](C)CN([C@H](C)CO)S2(=O)=O`, the outcome was inactive.

On to `O=C(c1cccnc1)N1C[C@H]2[C@@H](c3ccccc31)[C@H](CO)N2CC1CCCC1`, for which the outcome was inactive.

Consider `CN1c2ccc(-c3ccccc3)cc2[C@@H]2[C@@H](CCN2C(=O)CN2CCOCC2)[C@@H]1CO`, for which the compound was called inactive.

As to `Cc1ccc(C(O)c2ncc(-c3cccc4ccccc34)[nH]2)cc1F` (stereo not given), the compound was called inactive.

Turning to `CCc1ccc(NC(=O)CSc2nnc(-c3ccco3)o2)cc1`, the compound was classed as inactive.

Regarding `C[C@H]1CN([C@@H](C)CO)C(=O)c2cc(-c3ccccc3)cnc2O[C@H]1CN(C)C(=O)c1cccc(F)c1`, the compound was classed as inactive.

Consider `C[C@H](CO)N1C[C@H](C)[C@H](CN(C)C(=O)Nc2cccc3ccccc23)Oc2c(NC(=O)Nc3ccc(C(F)(F)F)cc3)cccc2C1=O`, for which the compound was classed as inactive.

Take `C[C@H](CO)N1C[C@H](C)[C@H](CN(C)C(=O)c2cccc(F)c2)Oc2ncc(-c3ccccc3)cc2C1=O`: the result was inactive.

Turning to `COc1ncccc1C(=O)NC1CCCc2c1cnn2-c1ccc(C)c(C)c1` (stereo not given), the outcome was inactive.

Take `O=C(CCNS(=O)(=O)c1cccc2nonc12)NC1CCCc2ccccc21` (stereo not given): the outcome was inactive.

For the compound `C[C@@H]1CN([C@H](C)CO)C(=O)c2cc(-c3ccccc3)cnc2O[C@H]1CN(C)Cc1ccccc1`, the result was inactive.

On to `Cc1oc2ccc(O)cc2c1C(=O)c1ccc(Br)cc1`, for which the call was inactive.

Take `COCC(=O)Nc1ccc2c(c1)C(=O)N(C)[C@@H]1CC[C@@H](CC(=O)NCc3ccccc3Cl)O[C@@H]1CO2`: the compound was classed as inactive.

For the compound `CO[C@@H]1CN(C)C(=O)c2ccc(NC(=O)c3ccc(-c4ccccc4)cc3)cc2OC[C@H](C)NC[C@@H]1C`, the compound was called inactive.

In the case of `C[C@H](CO)N1C[C@H](C)[C@@H](CN(C)C(=O)Nc2cccc3ccccc23)Oc2c(NC(=O)Nc3ccc(C(F)(F)F)cc3)cccc2C1=O`, the result was inactive.

Turning to `C[C@@H]1CN([C@H](C)CO)C(=O)c2cc(NC(=O)CCCN(C)C)ccc2O[C@H]1CN(C)Cc1ccc(-c2ccccc2)cc1`, the compound was called inactive.

Regarding `COCC(C)n1c(SCc2nc(N)nc(Nc3ccccc3C)n2)nc2ccccc2c1=O` (stereo not given), the compound was classed as inactive.

Regarding `Cc1ccc(CS(=O)Cc2ccc(C(=O)NC3CCCC(C)C3C)o2)cc1` (stereo not given), the compound was called inactive.

For `CC(C)NC(=O)N(C)C[C@H]1Oc2ccc(NC(=O)CCN3CCOCC3)cc2C(=O)N([C@H](C)CO)C[C@@H]1C`, the outcome was inactive.
